Experimental data: PubChem BioAssay
Activity calls are given as the source filed them.

Assays:
Albumin (Bos taurus) = Albumin (Bos taurus) (UniProt P02769); test: compounds binding labelled BSA control protein – biochemical, small-molecule microarray, Alexa647 label, 635/667 nm fluorescence, artefact control for SMM control protein annotation, profiling panel (AID 1118); settings: BSA-A647 binding, fluorescence 635 nm, higher = more signal;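 note: score merges 667 nm emission intensity and signal-to-noise per printed compound spot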
Chain of Albumin (Bos taurus) (P02769 whole entry, looked up): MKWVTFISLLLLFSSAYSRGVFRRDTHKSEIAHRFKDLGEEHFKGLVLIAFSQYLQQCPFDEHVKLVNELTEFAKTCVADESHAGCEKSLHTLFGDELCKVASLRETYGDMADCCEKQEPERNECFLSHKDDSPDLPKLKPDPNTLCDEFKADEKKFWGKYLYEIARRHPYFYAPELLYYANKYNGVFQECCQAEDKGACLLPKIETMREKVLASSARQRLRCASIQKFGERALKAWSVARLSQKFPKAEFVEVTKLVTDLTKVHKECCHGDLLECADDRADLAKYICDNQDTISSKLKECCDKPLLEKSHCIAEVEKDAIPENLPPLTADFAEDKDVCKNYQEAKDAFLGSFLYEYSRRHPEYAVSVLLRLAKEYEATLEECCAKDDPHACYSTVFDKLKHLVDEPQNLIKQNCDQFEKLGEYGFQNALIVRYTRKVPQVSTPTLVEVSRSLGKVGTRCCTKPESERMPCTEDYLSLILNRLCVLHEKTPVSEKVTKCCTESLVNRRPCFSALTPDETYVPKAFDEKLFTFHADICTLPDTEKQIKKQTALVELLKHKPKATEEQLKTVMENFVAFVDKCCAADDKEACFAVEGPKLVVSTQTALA

[1] = probe aXIP binding to arrayed compounds – biochemical, NeuroSMM set, 635/667 nm fluorescence, primary screen (AID 1119); settings: small-molecule microarray, higher = more signal, called active from +8 up or from −8 down;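 note: probe is the protein aXip251-270 applied at 1 µg/mL to compound-printed slides; binding of probe to printed compounds measured as 667 nm fluorescence plus signal to noise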
[2] = probe aNOTCH3 binding on compound microarray – biochemical, small-molecule microarray, 635/667 nm fluorescence, primary screen (AID 1120); settings: higher = more signal;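 note: probe is a biotin-tagged antibody raised against NOTCH3 rather than NOTCH3 protein; score merges spot fluorescence near 667 nm with spot signal to noise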
[3] = probe aNOTCH2 binding on compound microarray – biochemical, small-molecule microarray, 635/667 nm fluorescence, primary screen (AID 1121); settings: higher = more signal;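 note: score merges feature fluorescence read at 667 nm with its signal to noise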
[4] = biological target: Carbonic anhydrase 2 (Homo sapiens) (UniProt P00918); test: compounds binding carbonic anhydrase 2 – biochemical, small-molecule microarray, Alexa647-labelled CAII, profiling panel (AID 1122); settings: CAII-A647 binding fluorescence, higher = more signal
[5] = COS7 lysate on small-molecule microarray, probe aHis, 635 nm (AID 1123); settings: COS7 cell lysate, fluorescence, higher = more signal;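 note: z-score combines 667nm fluorescence intensity with signal-to-noise per printed compound spot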
[6] = probe aLAP1 signal on lysate-treated microarray – cell lysate, small-molecule microarray, COS7 lysate, primary screen (AID 1124); settings: probe aLAP1, fluorescence, higher = more signal;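 note: lysate comes from COS7 cells expressing LAP1 and is applied at 0.3 µg/mL; score merges spot fluorescence near 667 nm with signal-to-noise over triplicate slides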
Sam68 (KHDRBS1) = test: compounds binding KHDRBS1 protein – biochemical, small-molecule microarray, 635 nm fluorescence, primary screen (AID 1125); settings: higher = more signal;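 note: score merges 667 nm channel intensity with signal to noise over triplicate slides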
[7] = test system: Chordin-like protein 2 (CHRDL2); test: compounds binding chordin-like 2 – biochemical, small-molecule microarray, 635 nm fluorescence, primary screen (AID 1126); settings: fluorescence 635 nm, higher = more signal;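 note: printed compound slides probed with Chrdl2 protein at 4 µg/mL for 1 h at 4 C; score merges 667 nm emission intensity with signal to noise over three replicate slides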
[8] = biological target: Concanavalin-A (Canavalia ensiformis) (UniProt P02866); test: compounds binding concanavalin A lectin – biochemical, small-molecule microarray, Alexa647 label, 635 nm, artefact control for SMM control protein annotation, primary screen (AID 1127); settings: ConA-A647 binding fluorescence, higher = more signal;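 note: z combines 667 nm emission intensity with signal-to-noise across three replicate slides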
Chain of Concanavalin-A (Canavalia ensiformis) (P02866 whole entry, looked up): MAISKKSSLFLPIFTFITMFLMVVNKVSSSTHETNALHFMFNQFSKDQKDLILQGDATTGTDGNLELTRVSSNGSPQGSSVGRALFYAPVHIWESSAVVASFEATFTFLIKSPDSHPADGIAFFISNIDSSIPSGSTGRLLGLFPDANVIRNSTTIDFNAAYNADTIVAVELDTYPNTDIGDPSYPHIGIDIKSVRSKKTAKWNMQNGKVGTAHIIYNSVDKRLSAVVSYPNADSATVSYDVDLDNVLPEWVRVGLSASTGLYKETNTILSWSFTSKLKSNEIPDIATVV

[9] = compounds binding Alexa647 anti-His antibody – biochemical, small-molecule microarray, 635 nm fluorescence, artefact control for SMM control protein annotation, primary screen (AID 1128); settings: higher = more signal;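 note: score merges feature fluorescence with signal-to-noise for each printed compound spot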
[10] = test system: Human papillomavirus type 1a E7 protein (residues 1-88); test: HPV1a E7 small-molecule binders, primary screen, biochemical, small-molecule microarray, residues 1-88, 635 nm (AID 1129); settings: small-molecule microarray binding, fluorescence 635 nm; higher = more signal
[11] = biological target: Focal adhesion kinase 1 (Homo sapiens) (UniProt Q05397); test: PTK2 protein binding on printed compound slides – biochemical, small-molecule microarray, 635/667 nm fluorescence, BSA, DTT, primary screen (AID 1130); settings: 635 nm fluorescence, higher = more signal;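 note: composite of spot emission at 667 nm and signal to noise over triplicate slides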
Chain of Focal adhesion kinase 1 (Homo sapiens) (Q05397 whole entry, looked up): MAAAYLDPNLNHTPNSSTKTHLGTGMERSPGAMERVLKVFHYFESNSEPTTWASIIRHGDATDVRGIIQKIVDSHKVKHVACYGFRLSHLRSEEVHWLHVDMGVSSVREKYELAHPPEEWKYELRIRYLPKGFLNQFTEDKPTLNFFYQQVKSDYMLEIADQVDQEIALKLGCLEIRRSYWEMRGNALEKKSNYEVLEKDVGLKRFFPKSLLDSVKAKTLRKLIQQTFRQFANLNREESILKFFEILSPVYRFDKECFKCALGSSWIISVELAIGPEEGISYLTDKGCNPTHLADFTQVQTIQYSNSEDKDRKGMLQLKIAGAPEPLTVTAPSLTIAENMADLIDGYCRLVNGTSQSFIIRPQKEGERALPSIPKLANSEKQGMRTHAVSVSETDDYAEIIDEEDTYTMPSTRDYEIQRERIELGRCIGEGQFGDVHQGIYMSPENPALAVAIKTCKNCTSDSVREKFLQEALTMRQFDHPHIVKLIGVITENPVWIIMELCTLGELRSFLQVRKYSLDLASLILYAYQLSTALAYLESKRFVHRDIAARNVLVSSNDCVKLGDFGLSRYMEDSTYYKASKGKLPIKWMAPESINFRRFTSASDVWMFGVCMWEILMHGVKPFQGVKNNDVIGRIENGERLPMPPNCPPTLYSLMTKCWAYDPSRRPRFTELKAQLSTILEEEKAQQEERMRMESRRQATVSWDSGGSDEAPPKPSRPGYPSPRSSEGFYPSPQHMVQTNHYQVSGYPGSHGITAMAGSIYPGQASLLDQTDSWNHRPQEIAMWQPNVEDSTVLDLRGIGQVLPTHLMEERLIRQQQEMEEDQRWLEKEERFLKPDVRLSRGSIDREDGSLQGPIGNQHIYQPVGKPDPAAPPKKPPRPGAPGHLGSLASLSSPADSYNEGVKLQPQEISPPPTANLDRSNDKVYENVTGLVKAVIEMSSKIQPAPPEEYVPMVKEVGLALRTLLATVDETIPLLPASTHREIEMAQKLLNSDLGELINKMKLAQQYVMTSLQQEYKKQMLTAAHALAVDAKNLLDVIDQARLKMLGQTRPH

[12] = test system: Fibrinogen (Alexa647-labelled); test: Alexa647-fibrinogen binding to printed small molecules – biochemical, small-molecule microarray, 635/667 nm fluorescence, artefact control for SMM control-protein annotation, profiling panel (AID 1131); settings: fibrinogen-A647 binding fluorescence, higher = more signal;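 note: z-score merges 667 nm fluorescence with per-spot signal-to-noise over triplicate slides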
[13] = biological target: Follistatin (Homo sapiens) (UniProt P19883); test: FST protein binding to printed compounds – biochemical, small-molecule microarray, 635/667 nm fluorescence, primary screen (AID 1132); settings: 635 nm fluorescence, higher = more signal
Chain of Follistatin (Homo sapiens) (P19883 whole entry, looked up): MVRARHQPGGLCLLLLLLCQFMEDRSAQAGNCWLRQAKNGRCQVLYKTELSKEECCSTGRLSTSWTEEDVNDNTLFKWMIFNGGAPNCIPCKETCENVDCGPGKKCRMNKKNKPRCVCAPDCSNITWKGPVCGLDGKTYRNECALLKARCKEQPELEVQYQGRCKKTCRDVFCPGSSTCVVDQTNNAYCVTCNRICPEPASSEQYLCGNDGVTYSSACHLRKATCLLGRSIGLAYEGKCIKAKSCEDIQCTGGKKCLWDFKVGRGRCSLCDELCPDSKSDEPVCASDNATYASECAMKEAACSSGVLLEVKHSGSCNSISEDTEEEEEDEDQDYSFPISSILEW

[14] = biological target: Fibroblast growth factor 2 (Homo sapiens) (UniProt P09038); test: basic fibroblast growth factor binding to printed compounds – biochemical, small-molecule microarray, 635/667 nm fluorescence, primary screen (AID 1133); settings: FGF2, fluorescence 635/667, higher = more signal
Chain of Fibroblast growth factor 2 (Homo sapiens) (P09038 whole entry, looked up): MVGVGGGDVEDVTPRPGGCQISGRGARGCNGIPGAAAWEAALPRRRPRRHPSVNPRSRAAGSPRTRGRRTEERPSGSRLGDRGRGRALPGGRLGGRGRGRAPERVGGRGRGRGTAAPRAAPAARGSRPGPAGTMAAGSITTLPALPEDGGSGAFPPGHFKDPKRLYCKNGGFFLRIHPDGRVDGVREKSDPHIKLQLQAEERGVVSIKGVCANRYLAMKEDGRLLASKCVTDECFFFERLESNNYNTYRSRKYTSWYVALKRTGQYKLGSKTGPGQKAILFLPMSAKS

[15] = JC-1 mitochondrial potential readout, lung cancer cells – cell-based, A549, JC-1 fluorescence, basal, 24 h, 100 nL, profiling panel (AID 1138); settings: higher = more signal;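 note: A549 lung adenocarcinoma cells under basal conditions with no added stimulus; test concentration not given here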
Lefty1 = Lefty1 protein binding to printed compounds – biochemical, small-molecule microarray, 635/667 nm fluorescence, primary screen (AID 1139); settings: fluorescence 635/667, higher = more signal
[16] = test system: wheat germ agglutinin (Triticum aestivum), Alexa647-labelled; test: Alexa647-WGA lectin binding to printed small molecules – biochemical, small-molecule microarray, 635/667 nm fluorescence, artefact control for SMM control-protein annotation, profiling panel (AID 1140); settings: WGA-A647 binding, 635 nm fluorescence, higher = more signal;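 note: score merges 667 nm feature emission with signal to noise over triplicate slides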
[17] = biological target: Luciferin 4-monooxygenase (Photinus pyralis) (UniProt P08659); test: inhibition of purified Photinus pyralis luciferase – biochemical, luminescence, purified enzyme, 2006 set, primary screen (AID 1141); settings: purified firefly luciferase, SteadyGlo luminescence, 30 min; higher = more signal, called active from +8 up or from −8 down;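 note: cell-free assay with purified firefly luciferase at 100 ng per well in PBS; test concentration not given here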
Chain of Luciferin 4-monooxygenase (Photinus pyralis) (P08659 whole entry, looked up): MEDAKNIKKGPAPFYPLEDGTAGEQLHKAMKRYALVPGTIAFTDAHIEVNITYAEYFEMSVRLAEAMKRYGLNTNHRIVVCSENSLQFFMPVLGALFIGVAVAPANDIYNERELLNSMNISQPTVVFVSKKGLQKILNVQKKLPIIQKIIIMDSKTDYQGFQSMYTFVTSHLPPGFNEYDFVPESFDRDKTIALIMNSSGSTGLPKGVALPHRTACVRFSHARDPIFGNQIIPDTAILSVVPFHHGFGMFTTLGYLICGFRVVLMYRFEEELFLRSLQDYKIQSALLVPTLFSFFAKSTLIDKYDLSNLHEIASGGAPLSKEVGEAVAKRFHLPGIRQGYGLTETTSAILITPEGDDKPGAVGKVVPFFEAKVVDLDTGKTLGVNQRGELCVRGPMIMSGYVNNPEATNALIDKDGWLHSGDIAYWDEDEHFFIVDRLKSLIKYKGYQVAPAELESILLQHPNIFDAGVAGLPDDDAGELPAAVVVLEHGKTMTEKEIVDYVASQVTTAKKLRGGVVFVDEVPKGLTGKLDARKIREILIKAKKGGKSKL

SMILES | composite z-score (Albumin (Bos taurus)) | composite Z-score [1] | composite z-score [2] | composite z-score [3] | composite z-score [4] | composite z-score [5] | composite z-score [6] | composite z-score (Sam68 (KHDRBS1)) | composite z-score [7] | composite z-score [8] | composite z-score [9] | composite z-score [10] | composite z-score [11] | composite z-score [12] | composite z-score [13] | composite z-score [14] | z-score [15] | composite z-score (Lefty1) | composite z-score [16] | z-score [17]
COc1ccc([Si](C)(C)[C@H]2[C@H](CC(=O)N(CCO)Cc3ccccc3)O[C@@]3(C(=O)N(c4ccccc4)c4ccccc43)[C@@H]2C)cc1 | 0.504 | 0.308 (inactive) | 0.123 | -0.117 | 0.34 | 0.66 | 0.264 | 1.2 | 1.19 | 1.06 | 1.2 | 1.11 | 0.207 | 0.743 | 1.1 | 0.679 | -0.23 | 0.83 | 0.135 | -0.429 (inactive)
COc1ccc([Si](C)(C)[C@H]2[C@H](CC(=O)N3CCC[C@H]3CO)O[C@@]3(C(=O)N(C)c4ccccc43)[C@@H]2C)cc1 | 0.728 | 1.38 (inactive) | 0.103 | -0.103 | 0.487 | 0.459 | 0.378 | 0.646 | 0.808 | 0.119 | 1.86 | 0.0098 | -0.0086 | 0.509 | 1.53 | 0.798 | -0.151 | 1.16 | 0.051 | 0.229 (inactive)
[N-]=[N+]=Nc1ccccc1C[C@]1(C(N)=O)COC(c2ccc(OCCCO)cc2)=N1 | 0.66 | 0.745 (inactive) | 0.148 | 0.105 | 0.77 | 2.98 | 1.46 | 0.0271 | -0.324 | -0.401 | 0.809 | -0.835 | 0.214 | -0.445 | 0.91 | -0.261 | -0.566 | -0.954 | 0.99 | -8.73 (active)
